Data on 14 molecules can be found in PubChem BioAssay (NCATS).

This assay can be described thus: qHTS Assay for Lipid Storage Modulators (AID 1519). For activity change, negative = inhibition: % is set by controls: 0 for no effect and ±100 for the full control effect. The settings on record: Drosophila S3 cells, BODIPY lipid droplet/cell ratio, laser cytometry, cells loaded with oleic acid. An excerpt:
NIH Molecular Libraries Probe Production Centers Network [MLPCN]
NIH Chemical Genomics Center [NCGC]
Assay Submitter (PI): Beller, Mathias; Max-Planck-Institut fur Biophysikalische Chemie
NCGC Assay Overview: Storing lipids as a reservoir for energy or the anabolism of elementary metabolites is a common feature of probably all cells and is conserved from bacteria to humans. The universal cellular lipid storage organelle is the so-called lipid storage droplet (LD). Although ubiquitous, LDs share a simple structure composed of a hydrophobic core that harbors the storage lipids, which is shielded by a droplet-specific phospholipid monolayer to which proteins are attached. The current model of LD biogenesis involves an incorporation of the lipid core into the membrane leaflets of the endoplasmic reticulum (ER) followed by a subsequent budding-like maturation of a LD, which ultimately pinches off. Once released, LD volume can increase by localized lipogenesis or fusion of existing droplets. Storage lipids are re-mobilized enzymatically by lipase activity. Lipase regulation in the adipocyte is heavily studied and involves multiple components including catecholamine signaling, the LD-associated proteins Perilipin and comparative gene identification-58 (CGI-58) and at least two lipases named hormone sensitive lipase (HSL) and adipocyte triglyceride lipase (ATGL). LD regulation outside of the adipocyte is poorly understood and only few components are known. However, there is an urgent need to learn more about ectopic fat depots as mislocalized storage of lipids, for example in the liver or muscle, is an eminent health problem associated with insulin resistance or the metabolic syndrome. We developed a laser-scanning cytometer assay to enable 1,536-well screening and combined the results of the small molecules screen with an RNAi database based on lipid storage.
NCGC Assay Protocol Summary:
We dispensed 4 uL of cells at 1.25 x 10^6 cells/mL into LoBase Aurora COC 1,536-well plates (black walled, clear bottom) with a bottle-valve solenoid-based dispenser (Aurora) to obtain 5,000 cells/well. Triacsin C (Sigma-Aldrich T-4540), an inhibitor of long-chain fatty acyl CoA synthetase that blocks synthesis of triglycerides, was used as a positive control for lipid under-storage. A total of 23 nL of compound solution of different concentrations were transferred to the assay plates using a Kalypsys pin tool equipped with a 1,536-pin array containing 10-nL slotted pins (FP1S10, 0.457-mm diameter, 50.8 mm long; V&P Scientific). One microliter of oleic acid (400 uM) was added, and the plate was lidded with stainless steel rubber gasket lined lids containing pinholes. […] Fluorescence was detected by excitation of the fluorophores with a 488-nm laser on an Acumen Explorer (TTP Lab Tech). The total intensity in channel 1 (500-530 nm) reflected lipid droplet accumulation. […] The ratio of the total intensity in PMT channel 1 over total intensity of channel 3 was also calculated. Percent activity was computed relative to an internal control (100% inhibited lipid droplet deposition due to the presence of 20 uM Triacsin C), which was added to 32 wells/plate.

Setting [1] is: measured here: cell count channel max response.
Setting [2] is: measured here: lipid channel max response.

Results filed as inconclusive are left out. Activity calls are given as the source filed them. Calls come from the whole dose curve.

With `Cc1ccccc1[C@@H](OCCN(C)C)c1ccccc1`, the activity change, negative = inhibition (at 25.7 µM (top of the series)) was -1.18% (inactive). For the same molecule, the max response under setting [1] amounted to 0.329% and the max response under setting [2] is 1.49%.
For the molecule `CC(=O)OCC1=C(C(=O)O)N2C(=O)[C@@H](NC(=O)CSc3ccncc3)[C@@H]2SC1`, under “at 25.7 µM (top of the series)”, the activity change, negative = inhibition is -4.27% (inactive). Further, the max response by setting is: under setting [1], -7.14%; under setting [2], -13.2%.
Take `CC1=C(C(=O)O)N2C(=O)[C@@H](NC(=O)[C@@H](N)c3ccccc3)[C@@H]2SC1`: the activity change, negative = inhibition (at 25.7 µM (top of the series)) is -1.09% (inactive). The max response reads like this: under setting [1], 0.948%; under setting [2], -0.484%.
As to `C[N+]1(C)CCC[C@@H](OC(=O)C(O)(c2ccccc2)c2ccccc2)C1`, the activity change, negative = inhibition (at 25.7 µM (top of the series)) was -3.46% (inactive). Besides, the max response under setting [1] was -12.3% and the max response under setting [2] is -16.2%.
For `CN1CCN(c2ncc3nc(-c4cn(C)c5ccccc45)c(=O)n(C)c3n2)CC1`, the activity change, negative = inhibition (at 57.5 µM (top of the series)) was 2.17% (inactive). Also, the max response amounted to 7.27% under setting [1] and 7.8% under setting [2].
In the same order, the values of `c1ccc(C(c2ccccc2)N2CC[C@@]3(CCCNC3)C2)cc1` are -9.5% (inactive), 4.5% and -6.03%.
As for `COc1c(-c2ccc(O)c(O)c2)oc2cc(O)cc(O)c2c1=O`, where the note is “at 57.5 µM (top of the series)”, the activity change, negative = inhibition is 0.206% (inactive). In addition, the max response is -16.5% under setting [1] and -17.7% under setting [2].
Take `O=C(c1cccc(F)c1)N1CCC2(CCCN(C(c3ccccc3)c3ccccc3)C2)CC1`: the activity change, negative = inhibition (at 57.5 µM (top of the series)) was 2.12% (inactive). In addition, the max response is, setting by setting: under setting [1], 14.6%; under setting [2], 19.7%.
For the molecule `CN(C)Cc1ccccc1-c1cc(N(C)C)ncn1`, the activity change, negative = inhibition (at 57.5 µM (top of the series)) was 5.84% (inactive). Moreover, the max response by setting is: under setting [1], 8.47%; under setting [2], 12%.
For `COc1ccccc1CNc1ncnc2ccc(-c3cccnc3)cc12`, under “at 57.5 µM (top of the series)”, the activity change, negative = inhibition is 3.28% (inactive). Besides, the max response was -9.63% under setting [1] and -6.23% under setting [2].
With `CN1CCN(c2ncncc2-c2ccc(N(C)C)cc2)CC1`, under “at 57.5 µM (top of the series)”, the activity change, negative = inhibition was 2.46% (inactive). The max response runs as follows: under setting [1], 19.8%; under setting [2], 21.2%.
In the case of `Cc1ccccc1-c1nc(-n2ccnc2)c2ccccc2n1`, the activity change, negative = inhibition (at 57.5 µM (top of the series)) is 5.99% (inactive). The max response is -6.87% under setting [1] and -2.77% under setting [2].
Take `O=C(c1ccncc1)N1CCC2(CC1)CCN(c1ccncc1)CC2`: the activity change, negative = inhibition (at 57.5 µM (top of the series)) is 1.78% (inactive). Moreover, the max response is -11.6% under setting [1] and -7.91% under setting [2].
As for `COc1ccccc1CN1CCCC2(CCN(C(=O)c3csnn3)CC2)C1`, under “at 57.5 µM (top of the series)”, the activity change, negative = inhibition is 6.98% (inactive). Also, the max response is, setting by setting: under setting [1], 9.62%; under setting [2], 21.2%.
